Assay [1] in a line: qHTS assay to identify small molecule agonists of the sonic hedgehog signaling (Shh) pathway (AID 1259368).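 Further: NIH/3T3-derived 3T3Gli1-Luc cells carrying a stable Gli1-driven firefly luciferase reporter; series mostly up to about 92 µM; nearly all actives have a fitted effect of over 15% in size.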 In a few lines:
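Hedgehog pathway agonism scored by increased firefly luciferase luminescence in 3T3Gli1-Luc cells treated 24 hr at 37 C; detection used a 30 min room-temperature reagent incubation.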
On the technique in general: In qHTS, concentration-response curves come from the screen itself.

The nature of assay [2]: qHTS assay to identify small molecule antagonists of the sonic hedgehog signaling (Shh) pathway (AID 1259369). Further: nearly all actives have a fitted effect of over 45% in size. Further: potency means the concentration at half of the fitted maximal effect. In a few lines: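 NIH/3T3 stable Gli1-Luc clone, 2,000 cells/well, 4hr settle; cpd + conditioned medium 24hr; Luc reagent 30min RT; luminescence.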
For assay [3], the target named is Estrogen receptor beta (Homo sapiens) (UniProt Q92731). Briefly: qHTS assay to identify small molecule agonists of the estrogen receptor beta (ER-beta) signaling pathway (AID 1259377; active means well fitted activation curve with a large enough effect in the signal ratio in the repeat runs, not every such curve was filed as active; the % refers to the signal ratio). In outline: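 Beta-lactamase reporter readout: fluorescence of LiveBLAzer B/G FRET substrate after 2 h at room temperature, following 16 h compound treatment of ER-beta-UAS-bla HEK293T cells at 37C in 2% charcoal-stripped FBS medium.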

Assay [4] has the same target. Briefly: qHTS assay to identify small molecule antagonists of the estrogen receptor beta (ER-beta) signaling pathway (AID 1259378; active means well fitted inhibition curve with a large enough effect in the signal ratio in the repeat runs, not every such curve was filed as active; the % refers to the signal ratio; further: potency means the concentration at half of the fitted maximal effect). In a few lines: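 ER-beta-UAS-bla HEK293T cells in 2% charcoal-stripped FBS medium treated with compound plus 1nM final 17-beta-estradiol for 16 hr at 37C. Beta-lactamase reporter read by FRET substrate fluorescence after 2 hours at room temperature.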

The nature of assay [5]: qHTS assay to identify small molecule agonists of the androgen receptor (AR) signaling pathway in the presence of an antagonist - cell viability counter screen (AID 1259379; active means well fitted curve in the direction sought with a large enough effect in the repeat runs; an effect the other way counts as inactive or inconclusive;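 further: MDA-kb2 human breast cancer cells carrying an MMTV luciferase reporter; series mostly up to about 92 µM; nearly all actives have a fitted effect of over 25% in size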). In a few lines:
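MDA-kb2 viability measured by CellTiter-Fluor fluorescence in the same wells as the luciferase signal; nilutamide 3.0uM final; 15-point compound titration; 16 hr at 37C.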

Assay [6] is described as follows: qHTS assay to identify small molecule agonists of the estrogen receptor beta (ER-beta) signaling pathway - cell viability counter screen (AID 1259380; active means well fitted curve in the direction sought with a large enough effect in the repeat runs; an effect the other way counts as inactive or inconclusive; further: nearly all actives have a fitted effect of over 30% in size). In outline: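 Measured: luminescence from CellTiter-Glo after 30 min at room temperature, added to wells already read for the LiveBLAzer FRET reporter (2 hr substrate); ER-beta-UAS-bla HEK293T cells had 16 hr compound treatment at 37C, 5% CO2.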

For assay [7], the target named is Androgen receptor (Homo sapiens) (UniProt P10275). Briefly: qHTS assay to identify small molecule agonists of the androgen receptor (AR) signaling pathway in the presence of an antagonist (AID 1259381). Further: nearly all actives have a fitted effect of over 15% in size. In outline:
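Luminescent ONE-Glo read, 30min at room temperature, follows 16hr compound exposure (15 concentrations) of MDA-kb2 cells at 37C, 0% CO2, with nilutamide added at 3.0uM final.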

Assay [8] can be described thus: qHTS assay to identify small molecule antagonists of the estrogen receptor beta (ER-beta) signaling pathway - cell viability counter screen (AID 1259382; active means well fitted curve in the direction sought with a large enough effect in the repeat runs; an effect the other way counts as inactive or inconclusive; further: series mostly up to about 92 µM; nearly all actives have a fitted effect of over 55% in size). In a few lines:
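Readout: luminescence, CellTiter-Glo, same wells as bla assay. System: ER-beta-UAS-bla GripTite HEK293T, 2% charcoal-stripped FBS. Exposure: compounds plus 1nM 17-beta-estradiol, 16 hr, 37C.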

Assay [9] deals with Estrogen receptor (Homo sapiens) (UniProt P03372). Briefly: qHTS assay to identify small molecule agonists of the estrogen receptor alpha (ER-alpha) signaling pathway in the presence of an antagonist (AID 1259383). Further: top concentration of the series differs between compounds; nearly all actives have a fitted effect of over 15% in size. In outline:
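Quantitative HTS confirmation: compounds titrated at 15 concentrations onto estrogen-deprived VM7Luc4E2 cells carrying a four-ERE luciferase construct, with ICI-182,780 present at 10.0nM final. Signal is luminescence after 22hr exposure.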

Assay [10] is described as follows: qHTS assay to identify small molecule agonists or antagonists of the thyroid stimulating hormone receptor (TSHR) signaling pathway - wild type cell line counter screen (AID 1259384). In outline: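 Wild-type Hek293 cells, 800/well, 18 h at 37C, then compound with Ro20-1724 for 30 min RT. cAMP by HTRF (cAMP-d2/anti-cAMP cryptate), 1 h RT, fluorescence read. 15 concentrations, triplicates.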

Unmarked numbers belong to inactive results. Inconclusive results are not listed. Calls of active or inactive are those of the source. Unless noted, the call rests on the fitted dose curve.
On the % scale 0 is the no-effect control and ±100 the full control effect.

Androgen receptor (Homo sapiens), sequence (P10275 whole entry, looked up): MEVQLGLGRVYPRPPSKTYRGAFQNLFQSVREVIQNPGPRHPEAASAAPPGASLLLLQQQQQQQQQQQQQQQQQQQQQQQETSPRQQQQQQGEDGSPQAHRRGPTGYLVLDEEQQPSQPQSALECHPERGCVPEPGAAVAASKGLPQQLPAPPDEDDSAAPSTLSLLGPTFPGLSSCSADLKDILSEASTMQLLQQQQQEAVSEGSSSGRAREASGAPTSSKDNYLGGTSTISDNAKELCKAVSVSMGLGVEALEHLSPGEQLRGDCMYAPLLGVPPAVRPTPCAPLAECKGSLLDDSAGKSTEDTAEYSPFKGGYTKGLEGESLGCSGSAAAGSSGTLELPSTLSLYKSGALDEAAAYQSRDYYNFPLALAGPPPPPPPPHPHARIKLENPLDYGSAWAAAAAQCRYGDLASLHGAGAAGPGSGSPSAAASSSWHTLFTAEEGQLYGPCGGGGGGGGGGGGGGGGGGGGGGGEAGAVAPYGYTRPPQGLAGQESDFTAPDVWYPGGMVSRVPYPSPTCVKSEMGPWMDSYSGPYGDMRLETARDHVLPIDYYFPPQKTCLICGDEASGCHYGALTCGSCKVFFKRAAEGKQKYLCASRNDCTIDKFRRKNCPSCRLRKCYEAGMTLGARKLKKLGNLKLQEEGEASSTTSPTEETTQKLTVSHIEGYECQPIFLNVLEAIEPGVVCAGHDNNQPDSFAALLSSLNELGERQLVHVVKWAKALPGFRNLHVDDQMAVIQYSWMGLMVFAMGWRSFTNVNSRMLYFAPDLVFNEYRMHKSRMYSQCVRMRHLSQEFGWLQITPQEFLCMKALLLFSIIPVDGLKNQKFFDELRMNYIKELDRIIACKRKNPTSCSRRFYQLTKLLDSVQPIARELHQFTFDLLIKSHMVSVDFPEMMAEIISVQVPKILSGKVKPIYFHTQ
Estrogen receptor (Homo sapiens), sequence (P03372 whole entry, looked up): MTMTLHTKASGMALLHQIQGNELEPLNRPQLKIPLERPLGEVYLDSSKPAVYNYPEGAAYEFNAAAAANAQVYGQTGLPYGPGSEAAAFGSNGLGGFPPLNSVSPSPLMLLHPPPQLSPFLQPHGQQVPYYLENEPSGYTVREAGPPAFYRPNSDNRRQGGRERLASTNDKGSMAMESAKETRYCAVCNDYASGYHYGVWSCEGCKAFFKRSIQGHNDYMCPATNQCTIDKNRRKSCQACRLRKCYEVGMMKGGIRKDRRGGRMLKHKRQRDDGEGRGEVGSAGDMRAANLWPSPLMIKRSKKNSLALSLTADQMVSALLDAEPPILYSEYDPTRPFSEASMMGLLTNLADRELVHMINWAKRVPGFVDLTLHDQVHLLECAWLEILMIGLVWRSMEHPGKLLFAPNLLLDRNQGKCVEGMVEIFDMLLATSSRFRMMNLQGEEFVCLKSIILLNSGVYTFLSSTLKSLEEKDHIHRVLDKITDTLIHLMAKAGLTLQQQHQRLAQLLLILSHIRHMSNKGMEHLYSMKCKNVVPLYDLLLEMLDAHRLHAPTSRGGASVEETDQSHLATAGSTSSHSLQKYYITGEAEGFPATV
Estrogen receptor beta (Homo sapiens), sequence (Q92731 whole entry, looked up): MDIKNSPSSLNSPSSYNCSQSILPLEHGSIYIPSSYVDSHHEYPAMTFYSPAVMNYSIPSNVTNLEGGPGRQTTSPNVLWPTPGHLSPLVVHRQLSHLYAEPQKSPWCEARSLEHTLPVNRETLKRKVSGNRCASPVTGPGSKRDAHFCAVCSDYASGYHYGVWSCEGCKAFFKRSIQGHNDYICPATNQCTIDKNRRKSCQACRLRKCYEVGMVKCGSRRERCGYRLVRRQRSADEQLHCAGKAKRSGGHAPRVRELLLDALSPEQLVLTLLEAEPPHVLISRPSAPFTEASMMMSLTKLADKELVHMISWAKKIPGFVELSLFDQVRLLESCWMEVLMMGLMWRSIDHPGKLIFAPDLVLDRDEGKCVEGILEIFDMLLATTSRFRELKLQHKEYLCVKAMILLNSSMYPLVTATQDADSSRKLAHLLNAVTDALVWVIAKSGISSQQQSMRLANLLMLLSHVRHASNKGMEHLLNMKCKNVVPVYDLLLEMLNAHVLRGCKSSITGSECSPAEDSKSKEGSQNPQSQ

For `C1CCCCCCCCCCC1`, in assay [1], the activity change is -0.649% [at 18.9 µM, hits give high values]. For the same molecule, the activity change, negative = inhibition in [2] was 13.4% [at 19 µM]. Further, the activation in [3] was -0.402% [at 19 µM]; in assay [9] it was -2.76% [at 19 µM]. Also, in assay [4], the activity, negative = inhibition is 0.969% [at 19 µM]. Moreover, the activity change, negative = cytotoxicity is -1.18% [at 19 µM] in [5], -0.0692% [at 19 µM] in assay [6] and 1.11% [at 19 µM] in assay [8]. In addition, the Potency entry in [7] is “inactive”. Besides, the cAMP activity change in [10] is -4.57% [at 18.9 µM].
With `O=C(O)/C=C/c1ccc(/C=C/C(=O)O)cc1`, the Potency result in assay [1], in assay [2], in assay [4], in [5], in assay [6] and in assay [8] was “inactive” throughout. Besides, in [3], the molecule was called inactive.
Regarding `COc1cc(C)cc(O)c1`, the Potency entry in [1], in assay [2], in assay [4], in [5], in assay [6] and in assay [8] was “inactive” each time. Besides, the molecule was called inactive in [3].
Take `C=C(C)C(=O)NCCCN(C)C`: the Potency result in [1], in [2], in assay [4], in [5], in [6] and in [8] was “inactive” throughout. Also, the molecule was called inactive in assay [3].
Take `C[C@H](O)C(=O)Nc1c(I)c(C(=O)NC(CO)CO)c(I)c(C(=O)NC(CO)CO)c1I`: the Potency entry in [1], in [2], in assay [4], in [5], in [6] and in assay [8] was “inactive” in each case. In addition, the Potency entry in [9] is “inactive”. The molecule was classed as inactive in [3] and in assay [10].
For the molecule `C/C=C1\C(=O)C[C@H]2[C@@H]3CCC4=CC(=O)CC[C@]4(C)[C@H]3CC[C@]12C`, the Potency entry in [1], in [5], in assay [6], in assay [8] and in assay [9] was “inactive” in each case. Moreover, the results for the Potency in [2] and in assay [4] were 5.99 µM (active) and 26.8 µM (active), respectively. Further, the outcome in assay [3] was inactive.
Consider `CCC(=O)Nc1cccc(N)c1`, for which the Potency result in assay [1], in [2], in assay [4], in assay [5], in assay [6] and in assay [8] was “inactive” in each case. Besides, the Potency result in [9] was “inactive”. The outcome in [3] and in [10] was inactive.
Consider `COc1cccc(Br)c1`, for which the Potency entry in assay [1], in assay [2], in assay [4], in assay [5], in assay [6] and in assay [7] was “inactive” throughout. In addition, the Potency entry in assay [8] and in assay [9] was “inactive” throughout. Further, the molecule was classed as inactive in assay [3] and in [10].
Take `CC(C)CCCCCCN`: the Potency entry in assay [1], in assay [2], in assay [4], in [5], in assay [6] and in assay [7] was “inactive” in each case. The Potency entry in assay [8] and in assay [9] was “inactive” each time. For the same molecule, the molecule was classed as inactive in assay [3] and in [10].
In the case of `CCN1CCN(c2cc3c(cc2F)c(=O)c(C(=O)O)cn3C2CC2)CC1`, the Potency result in [1], in assay [2], in [4], in assay [5], in assay [6] and in [7] was “inactive” in each case. In addition, in [8], the Potency entry was “inactive”. Besides, the call in assay [3] and in [10] was inactive.
As for `O=C(O)/C=C/c1ccc(Cn2ccnc2)cc1`, the Potency entry in assay [1], in assay [2], in [4], in assay [5], in [6] and in assay [8] was “inactive” in each case. In [3], the outcome was inactive.
`CCCCN(CCO)CCO`: the Potency entry in [1], in [2], in assay [4], in assay [5], in assay [6] and in assay [8] was “inactive” in each case. Besides, the Potency entry in assay [9] is “inactive”. The molecule was classed as inactive in assay [3].
Consider `CC(C)c1cccc(O)c1`, for which the Potency result in assay [1], in assay [2], in assay [4], in assay [5], in [6] and in assay [8] was “inactive” each time. In assay [9], the Potency result is “inactive”. Further, the result in assay [3] and in assay [10] was inactive.
`CCCC=O`: the Potency entry in assay [1], in [2], in assay [4], in [5], in assay [6] and in [8] was “inactive” in each case. Besides, the molecule was classed as inactive in assay [3] and in [10].
In the case of `Nc1[nH]c(=O)ncc1F`, the Potency entry in assay [1], in assay [2], in [4], in assay [5], in assay [8] and in [9] was “inactive” each time. Moreover, in [3], the call was inactive.
Turning to `C=C(C)C(=O)OCCCCCCCCCCCCCCCCCC`, in [1], the activity change was -0.0741% [at 18.9 µM, hits give high values]. Moreover, the activity change, negative = inhibition in assay [2] is 6.62% [at 19 µM]. Besides, the activation in assay [3] is 0.356% [at 19 µM]; in assay [9], 0.0113% [at 19 µM]. In [4], the activity, negative = inhibition is -0.254% [at 19 µM]. In addition, the activity change, negative = cytotoxicity in assay [5] is 0.335% [at 19 µM]; in assay [6], -0.0598% [at 19 µM]; in assay [8] it was 13.7% [at 19 µM]. For the same molecule, the cAMP activity change in assay [10] was -1.57% [at 18.9 µM].
`COC(=O)c1ccc(C(=O)OC)c(C(=O)OC)c1`: the Potency result in assay [1], in [2], in assay [4], in [5], in assay [6] and in assay [8] was “inactive” throughout. Further, in assay [9], the Potency result was “inactive”. Besides, the molecule was classed as inactive in assay [3] and in assay [10].
Consider `NS(=O)(=O)c1cc(C2(O)NC(=O)c3ccccc32)ccc1Cl` (stereo not drawn), for which the Potency entry in assay [1], in [2], in assay [4], in [5] and in assay [8] was “inactive” in each case. Further, the outcome in [3] and in assay [10] was inactive.
`Nc1cc(N)cc(C(=O)O)c1`: the Potency result in assay [1], in assay [2], in assay [4], in assay [5], in [6] and in [8] was “inactive” each time. In addition, the Potency entry in assay [9] was “inactive”. The outcome in [3] and in [10] was inactive.
For the molecule `CCCCCCCCCCCCCCCCCCOCC(O)CO` (stereo not drawn), the Potency entry in [1], in assay [2], in [4], in assay [5], in assay [8] and in assay [9] was “inactive” throughout. Further, the molecule was called inactive in assay [3] and in [10].
As to `CCN1CCCC(OC(=O)C(c2ccccc2)c2ccccc2)C1` (stereo not drawn), the Potency entry in [1], in [2], in [4], in assay [5], in assay [8] and in assay [9] was “inactive” each time. Also, the molecule was called inactive in [3] and in assay [10].
As to `Cc1c(C)n(CCN(C)C)c2ccc(C(=O)OCCN(C)C)cc12`, the Potency entry in assay [1], in [2], in assay [4], in [5], in assay [8] and in [9] was “inactive” throughout. Besides, the result in assay [3] was inactive.
Take `CC(C)(C)N(CCO)CCO`: the Potency entry in assay [1], in assay [2], in [4], in [5], in assay [6] and in assay [8] was “inactive” in each case. For the same molecule, the Potency entry in [9] is “inactive”. Besides, the molecule was classed as inactive in assay [3] and in [10].
With `CC(C)(C)CC(C)(C)N`, the Potency result in assay [1], in assay [2], in [4], in assay [5], in assay [6] and in [8] was “inactive” each time. Further, the Potency entry in assay [9] is “inactive”. Moreover, the outcome in assay [3] and in assay [10] was inactive.
Regarding `COc1cccc(OC)c1`, the Potency result in assay [1], in [2], in assay [4], in assay [5], in assay [6] and in [8] was “inactive” in each case. Besides, the result in assay [3] and in [10] was inactive.

The values above are taken from PubChem BioAssay (Tox21).
